In PubChem BioAssay (NCI) one finds growth data, which are given here for 8 compounds.

Among the test systems are NCI-H23 lung; NCI-H226 lung; NCI-H322M lung; HOP-62 NSCLC; NCI-H460 lung; HOP-92 NSCLC; NCI-H522 lung; A549/ATCC NSCLC; 786-0 renal; COLO 205 colon; DU-145 prostate; K-562 leukemia; MALME-3M melanoma; MDA-MB-231 breast; RXF 393 renal; SF-268 CNS; SF-295 CNS; SF-539 CNS; UACC-257 melanoma; M14 melanoma.
Common to all, as to test: NCI-60 one-dose screen, 48 h (100 = growth as untreated, 0 = no growth, -100 = all killed)
What all share (details): 10 µM unless noted

Each structure is given as a SMILES string. About 83,000 compounds went through this panel and 20% of them were active in at least one assay; those are over-represented in the sample as a whole.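 Results are percent growth after 48 hours of single-concentration exposure. 100 means growth as in untreated cells, lower positive values show inhibition; negative values down to -100 show cell death.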 Values without a mark were called inactive. Calls of active or inactive are those of the source. How the source made its calls: active means growth percent below 10; inactive means the rest.

In the case of `COc1ccc2nc(SCC(=O)Nc3ccccc3C)[nH]c2c1`, the growth was 101% with NCI-H23 lung; 92.2% in the assay with NCI-H226 lung; 90% in the assay with NCI-H322M lung; 90% in the assay on HOP-62 NSCLC; 104% in the assay with NCI-H460 lung; 83.2% with HOP-92 NSCLC. Moreover, the growth with NCI-H522 lung is 87.9%; in the assay with A549/ATCC NSCLC, 84%; with 786-0 renal, 99.9%; with COLO 205 colon, 113%; in the assay on DU-145 prostate, 105%; with K-562 leukemia, 97.5%. In addition, the growth was 96.9% in the assay on MALME-3M melanoma; 98.6% in the assay with MDA-MB-231 breast; 105% in the assay with RXF 393 renal; 102% in the assay with SF-268 CNS; 93% in the assay on SF-295 CNS; 101% in the assay on SF-539 CNS. The values for the growth in the assay with UACC-257 melanoma and in the assay on M14 melanoma were 90% and 101%, respectively.

As to `CC(C)(CO)N(CCO)CCO`, the growth with NCI-H23 lung was 97.3%; with NCI-H226 lung, 94%; with NCI-H322M lung it was 95.4%; with HOP-62 NSCLC, 110%; in the assay on NCI-H460 lung, 110%; with HOP-92 NSCLC, 78.9%. Besides, the growth in the assay on NCI-H522 lung is 95.9%; in the assay with A549/ATCC NSCLC, 114%; with 786-0 renal, 102%; in the assay with COLO 205 colon it was 123%; in the assay with DU-145 prostate, 118%; in the assay on K-562 leukemia, 101%. Further, the growth in the assay with MALME-3M melanoma was 105%; with MDA-MB-231 breast it was 104%; with RXF 393 renal, 104%; in the assay with SF-268 CNS it was 104%; in the assay on SF-295 CNS, 108%; with SF-539 CNS it was 97.4%. Further, the growth in the assay on UACC-257 melanoma is 116%; in the assay on M14 melanoma, 108%.

With `O=C(/C=C/c1ccccc1)Nc1ncc(Cc2ccccc2)s1`, the growth in the assay on NCI-H23 lung is 24.8%; in the assay on NCI-H226 lung it was 60.3%; with NCI-H322M lung, 31.4%; in the assay on HOP-62 NSCLC, 13.7%; in the assay with NCI-H460 lung, 2.22% (active); with HOP-92 NSCLC it was 85.7%. Also, the growth was -4.58% (active) in the assay on NCI-H522 lung; 22.1% in the assay with A549/ATCC NSCLC; 24.5% with 786-0 renal; 8.42% (active) in the assay with COLO 205 colon; 16% with DU-145 prostate; 10.5% in the assay with K-562 leukemia. Further, the growth is 44.3% in the assay on MALME-3M melanoma; 33.4% in the assay with MDA-MB-231 breast; 10.9% in the assay with RXF 393 renal; 39.4% in the assay with SF-268 CNS; -10.7% (active) in the assay with SF-295 CNS; -22.2% (active) in the assay with SF-539 CNS. Further, the growth was 48.3% with UACC-257 melanoma and 5.78% (active) with M14 melanoma.

`COc1cc(C(=O)c2c(-c3ccccc3)oc3c(OC)cccc23)cc(OC)c1O`: the growth with NCI-H23 lung is 34%; in the assay on NCI-H226 lung it was -0.617% (active); with NCI-H322M lung, 56.2%; in the assay with HOP-62 NSCLC, 31.8%; in the assay with NCI-H460 lung, 3.99% (active); in the assay with HOP-92 NSCLC it was 34.9%. Also, the growth in the assay with NCI-H522 lung is 13.1%; with A549/ATCC NSCLC it was 20.2%; in the assay on 786-0 renal it was 33.4%; with COLO 205 colon, 7.65% (active); in the assay on DU-145 prostate, 23%; with K-562 leukemia, 13.4%. Besides, the growth is 47.4% with MALME-3M melanoma; 17% in the assay on MDA-MB-231 breast; -6.63% (active) with RXF 393 renal; 46.5% in the assay with SF-268 CNS; 2.85% (active) with SF-295 CNS; -13.2% (active) in the assay with SF-539 CNS. Further, the growth in the assay on UACC-257 melanoma is 71.4%; with M14 melanoma, 16.3%.

For `CCN(CCO)CC(C)Nc1ccc([N+](=O)[O-])c2sc3ccccc3c(=O)c12` (stereo not given), the growth is 40.2% in the assay with NCI-H23 lung; 14.4% in the assay on NCI-H226 lung; 15.6% in the assay with NCI-H322M lung; 36.9% in the assay on HOP-62 NSCLC; 9.73% (active) in the assay with NCI-H460 lung; -0.953% (active) with HOP-92 NSCLC. Further, the growth with NCI-H522 lung was 15.3%; in the assay with A549/ATCC NSCLC, 12.2%; in the assay on 786-0 renal, 34.3%; with COLO 205 colon, 15%; in the assay on DU-145 prostate, 41.3%; with K-562 leukemia, 12.5%. Besides, the growth in the assay with MALME-3M melanoma was 13.4%; in the assay on MDA-MB-231 breast, 48.8%; in the assay with RXF 393 renal, 9.27% (active); with SF-268 CNS, 36.1%; in the assay on SF-295 CNS it was 17.4%; in the assay with SF-539 CNS, 25%. Also, the growth was 31.5% in the assay on UACC-257 melanoma and 29.3% with M14 melanoma.

In the case of `O=c1ccc2nc(C(F)(F)F)nn(-c3ccccc3)c-2c1`, the growth in the assay with NCI-H23 lung was 67.7%; in the assay with NCI-H226 lung, 77.7%; with NCI-H322M lung, 99.8%; with HOP-62 NSCLC, 69%; in the assay with NCI-H460 lung, 97.3%; with HOP-92 NSCLC, 35.2%. The growth with NCI-H522 lung is -56% (active); with A549/ATCC NSCLC it was 93%; in the assay with 786-0 renal it was 22.2%; in the assay on COLO 205 colon, -70.7% (active); in the assay on DU-145 prostate it was 40.5%; in the assay with K-562 leukemia, -35.1% (active). In addition, the growth is -41.7% (active) in the assay on MALME-3M melanoma; 61% in the assay on MDA-MB-231 breast; -20.5% (active) in the assay with RXF 393 renal; 77.4% in the assay on SF-268 CNS; 91.9% in the assay on SF-295 CNS; 92.8% in the assay with SF-539 CNS. Further, the figures for the growth with UACC-257 melanoma and with M14 melanoma were 35.6% and 62.1%, respectively.

Turning to `O=C(/C=C/c1ccc(Br)cc1)c1ccc(-n2cc(CN3CCN(c4cc5c(cc4F)c(=O)c(C(=O)O)cn5C4CC4)CC3)nn2)cc1`, the growth in the assay with NCI-H23 lung is 85.4%; with NCI-H226 lung, 84.5%; in the assay with NCI-H322M lung, 87.1%; with HOP-62 NSCLC, 87.4%; with NCI-H460 lung, 85.8%; with HOP-92 NSCLC, 84.6%. In addition, the growth in the assay with NCI-H522 lung was 78.3%; with A549/ATCC NSCLC it was 87.3%; in the assay on 786-0 renal, 76.7%; in the assay on COLO 205 colon, 107%; in the assay with DU-145 prostate, 78.9%; with K-562 leukemia, 51.5%. For the same compound, the growth with MALME-3M melanoma was 102%; in the assay with MDA-MB-231 breast, 80.1%; with RXF 393 renal, 88.4%; in the assay on SF-268 CNS it was 72.6%; in the assay with SF-295 CNS, 87.6%; with SF-539 CNS, 83%. For the same compound, the growth with UACC-257 melanoma is 95.8%; in the assay on M14 melanoma, 87%.

As to `COc1ccc2nc(Cl)c(/C=C/C(=O)c3ccc(NC(=O)CSc4nnc(-c5ccc(Cl)c(Cl)c5)n4-c4ccccc4)cc3)cc2c1`, the growth in the assay on NCI-H23 lung was 96.5%; in the assay on NCI-H226 lung, 96.8%; in the assay on NCI-H322M lung, 93.6%; with HOP-62 NSCLC, 83.2%; in the assay on NCI-H460 lung, 97.7%; with HOP-92 NSCLC, 67.8%. Besides, the growth in the assay on NCI-H522 lung is 74.1%; in the assay with A549/ATCC NSCLC it was 69.7%; in the assay on 786-0 renal it was 92.3%; with COLO 205 colon, 101%; in the assay on DU-145 prostate, 98.2%; in the assay on K-562 leukemia, 87.2%. Besides, the growth with MALME-3M melanoma was 92.3%; in the assay with MDA-MB-231 breast it was 89.3%; with RXF 393 renal it was 91.8%; in the assay with SF-268 CNS it was 89.1%; in the assay with SF-295 CNS, 94%; in the assay on SF-539 CNS, 105%. In addition, the growth with UACC-257 melanoma is 81.1%; with M14 melanoma it was 91.7%.
